Results on 24 compounds are retold here after PubChem BioAssay (NCATS).

A short description of experiment [1]: Primary qHTS for inhibitors of nuclear receptor binding SET domain protein 2 (NSD2) in an RCH-ACV wild type WT cells (2C) (AID 1645877). Note: nearly all actives have a fitted effect of over 70% in size. Note: potency is the fitted concentration of half-maximal effect. Conditions: RCH-ACV (leukaemia line) NSD2 WT (2C) viability, CellTiter-Glo, 72 h; series mostly up to 44.9 µM. On the technique in general: In qHTS, concentration-response curves come from the screen itself.
The nature of experiment [2]: HepG2 viability counterscreen (readout 2: ATP content) against the NCATS DSHEA and TCM libraries (AID 1794840).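 Note: HepG2 cells exposed to substances for about 24 h; 0% is about no effect.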 Particulars: ATP content luminescence; series mostly up to 27.3 µM. Put shortly:
(§1)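 Readout 1: cellular protease activity, GF-AFC substrate (25 uM final, 30 min, fluorescence 380/510 nm). Readout 2: ATP content by CellTiter-Glo luminescence after 30 min at RT. Both follow ~24 h exposure of HepG2 cells (1,000/well) to substances.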
Background: The purpose of a counterscreen is to sort out artefacts and off-target activity.

Experiment [3] in a line: HepG2 viability counterscreen (readout 1: protease activity) against the NCATS DSHEA and TCM libraries (AID 1794841).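 Note: cells exposed to compounds for about 24 h before the protease read; 0% is about no effect.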 Conditions: qHTS concentration series; series mostly up to 27.3 µM. Put shortly:
as §1

Experiment [4] deals with Glutathione peroxidase 1 (Homo sapiens) (UniProt P07203). The experiment in a line: Primary qHTS Assay for Inhibitors of Recombinant Selenoprotein Glutathione Peroxidase 1 (GPX1) (AID 1845191). Note: nearly all actives have a fitted effect of over 65% in size. Note: potency is the fitted concentration of half-maximal effect. Particulars: recombinant GPX1, GR-coupled NADPH fluorescence, 15 min; series mostly up to 48.8 µM. Put shortly:
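Recombinant GPX1 (10 nM final) was preincubated with compound for 30 min at room temperature, then reacted with 1 mM GSH, 0.5 mM CHP, 0.5 mM NADPH and 100 nM glutathione reductase; NADPH fluorescence (340/450 nm) was read at 0 and 15 min.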

The target in experiment [5] is Phospholipid hydroperoxide glutathione peroxidase GPX4 (Homo sapiens) (UniProt P36969). The experiment in a line: Primary qHTS Assay for Inhibitors of Recombinant Selenoprotein Glutathione Peroxidase 4 (GPX4) (AID 1845192). For activity change, negative = inhibition: % is set by controls: 0 for no effect and ±100 for the full control effect. Note: nearly all actives have a fitted effect of over 65% in size. Particulars: recombinant GPX4, GR-coupled NADPH fluorescence, 15 min; series mostly up to 50 µM. Put shortly:
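GR-coupled readout: 100 nM GR, 1 mM GSH, 0.5 mM NADPH; NADPH fluorescence (ex 340/em 450 nm) read at t=0 and after 15 min RT. GPX4 200 nM, preincubated 30 min with compound; substrate 0.5 mM CHP.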

Experiment [6] has as its target Catechol O-methyltransferase (Homo sapiens) (UniProt P21964). The experiment in a line: Confirmatory Screen for Target Class Profiling of Small Molecule Inhibitors of Methyltransferases (AID 1745852; calls by dose curve; for activity change, negative = inhibition: % is set by controls: 0 for no effect and ±100 for the full control effect). Particulars: MTase-Glo luminescence, SAH detection, recombinant enzyme; measured here: COMT max response; stronger effect = lower value.
Experiment [7] deals with Guanidinoacetate N-methyltransferase (Homo sapiens) (UniProt Q14353). Described as above. Particulars: MTase-Glo luminescence, SAH detection, recombinant enzyme; activity change, negative = inhibition: at 57.3 µM (top of the series) unless noted.
For experiment [8], the target named is Nicotinamide N-methyltransferase (Homo sapiens) (UniProt P40261). Described as above. Conditions: MTase-Glo luminescence, SAH detection, recombinant enzyme; measured here: NNMT max response; stronger effect = lower value.
Sequence of Nicotinamide N-methyltransferase (Homo sapiens) (P40261 whole entry, looked up): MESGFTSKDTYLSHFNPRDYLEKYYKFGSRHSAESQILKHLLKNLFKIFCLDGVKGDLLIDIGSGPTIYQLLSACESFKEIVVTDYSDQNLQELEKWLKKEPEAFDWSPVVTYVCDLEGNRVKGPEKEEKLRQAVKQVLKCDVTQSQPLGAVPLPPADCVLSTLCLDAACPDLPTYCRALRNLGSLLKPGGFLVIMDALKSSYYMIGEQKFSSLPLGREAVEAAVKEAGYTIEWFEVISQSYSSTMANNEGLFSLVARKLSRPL
Experiment [9] has as its target Phenylethanolamine N-methyltransferase (Homo sapiens) (UniProt P11086). The description is as above. Conditions: MTase-Glo luminescence, SAH detection, recombinant enzyme; measured here: PNMT max response; stronger effect = lower value.
The nature of experiment [10]: NCATS anti-infectives library activity on HEK293 viability as a counter-qHTS vs the C. elegans viability qHTS (AID 1745854).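 Note: HEK293 cells exposed to compounds for 24 hr before the viability read; % is set by controls: 0 for no effect and ±100 for the full control effect.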 Conditions: HEK293 viability counter-screen; series mostly up to 41.8 µM. The method in brief:
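HEK293 cells (1,500/well) exposed 24 hr at 37C to 1:5 titrations, up to 41.7 uM final; counter-screen to a C. elegans viability qHTS. Viability by CellTiter-Glo luminescence after 10 min at room temperature; digitonin as control.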

The target in experiment [11] is Metallo-beta-lactamase type 2 (Klebsiella pneumoniae) (UniProt C7C422). The experiment in a line: qHTS to identify inhibitors of the New Delhi Metallo-beta-lactamase (NDM): assay validation screen against the NCATS LOPAC Collection (AID 1794843).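 Note: nitrocefin turnover by NDM-1 measured as 485 nm absorbance at plateau; % is set by controls: 0 for no effect and ±100 for the full control effect.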 Conditions: NDM-1 enzyme, nitrocefin hydrolysis, absorbance 485 nm; series mostly up to 38.4 µM. The method in brief:
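Enzyme 2 nM final, 50 mM HEPES pH 7.0, 1 uM ZnSO4, 0.01% Tween20; cpds in DMSO, preincub w/ enzyme; + nitrocefin (50 uM stock); A485 at plateau; no-enzyme column as blank.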

SMILES strings stand for the structures. Inconclusive results are not listed. Active and inactive are the calls of the source. Unless noted, calls come from the whole dose curve; as a rule, active = well fitted curve in the direction sought with a large enough effect; inconclusive = small, poorly fitted or top-dose-only effect, or another doubt; inactive = no such curve, though single readings can be large; an effect the other way counts as inactive or inconclusive.

Sequence of Glutathione peroxidase 1 (Homo sapiens) (P07203 whole entry, looked up): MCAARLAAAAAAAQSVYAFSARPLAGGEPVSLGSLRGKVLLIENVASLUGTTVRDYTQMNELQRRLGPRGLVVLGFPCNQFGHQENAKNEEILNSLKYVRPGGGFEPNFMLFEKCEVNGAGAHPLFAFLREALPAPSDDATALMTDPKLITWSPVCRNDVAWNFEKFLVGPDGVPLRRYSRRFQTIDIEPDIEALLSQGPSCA
Sequence of Phospholipid hydroperoxide glutathione peroxidase GPX4 (Homo sapiens) (P36969 whole entry, looked up): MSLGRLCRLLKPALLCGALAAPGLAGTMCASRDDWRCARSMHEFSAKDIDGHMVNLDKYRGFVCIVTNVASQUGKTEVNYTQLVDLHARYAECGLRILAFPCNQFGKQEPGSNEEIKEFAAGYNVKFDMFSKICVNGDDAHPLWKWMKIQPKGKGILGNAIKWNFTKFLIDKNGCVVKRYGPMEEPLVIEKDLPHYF
Sequence of Phenylethanolamine N-methyltransferase (Homo sapiens) (P11086 whole entry, looked up): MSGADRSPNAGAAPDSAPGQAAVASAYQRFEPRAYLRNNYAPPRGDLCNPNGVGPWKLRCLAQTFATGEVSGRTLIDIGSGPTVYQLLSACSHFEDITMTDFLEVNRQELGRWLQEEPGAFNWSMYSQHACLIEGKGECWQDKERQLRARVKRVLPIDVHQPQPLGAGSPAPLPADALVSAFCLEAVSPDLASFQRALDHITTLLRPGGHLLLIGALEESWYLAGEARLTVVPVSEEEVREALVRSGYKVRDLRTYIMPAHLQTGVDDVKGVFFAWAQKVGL
Sequence of Catechol O-methyltransferase (Homo sapiens) (P21964 whole entry, looked up): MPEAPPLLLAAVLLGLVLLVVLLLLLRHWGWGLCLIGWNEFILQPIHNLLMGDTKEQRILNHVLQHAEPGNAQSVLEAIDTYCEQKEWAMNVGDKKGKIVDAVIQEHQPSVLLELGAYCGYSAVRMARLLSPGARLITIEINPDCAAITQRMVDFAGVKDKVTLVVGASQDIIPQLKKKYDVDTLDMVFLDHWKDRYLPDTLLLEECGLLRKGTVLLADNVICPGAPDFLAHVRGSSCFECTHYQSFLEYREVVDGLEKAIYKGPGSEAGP
Sequence of Metallo-beta-lactamase type 2 (Klebsiella pneumoniae) (C7C422 whole entry, looked up): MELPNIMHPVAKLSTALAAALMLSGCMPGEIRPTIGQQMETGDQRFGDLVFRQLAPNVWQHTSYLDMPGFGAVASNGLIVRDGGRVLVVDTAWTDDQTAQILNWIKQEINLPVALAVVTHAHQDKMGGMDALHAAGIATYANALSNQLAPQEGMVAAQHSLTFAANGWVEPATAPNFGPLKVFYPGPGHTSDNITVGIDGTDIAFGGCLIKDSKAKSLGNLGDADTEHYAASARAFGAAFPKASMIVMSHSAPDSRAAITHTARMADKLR

For `COC1=CC(=O)O[C@@H](/C=C/c2ccccc2)C1`, the Potency result in experiment [1], in experiment [4] and in experiment [5] was “inactive” in each case. Further, the outcome in experiment [2] and in [3] was “inactive” in each case.
Take `COc1cc(C(=O)O[C@H]2[C@@H]3C=CO[C@@H](O[C@@H]4O[C@H](CO)[C@@H](O)[C@H](O)[C@H]4O)[C@@H]3[C@@]3(CO)O[C@@H]23)ccc1O`: the Potency entry in experiment [1], in [4] and in [5] was “inactive” throughout. In addition, the activity in [6] is -83.5%; in [8] it was -4.95%; in experiment [9], -3.91%. Moreover, the activity change, negative = inhibition in experiment [7] is -1.53% [at 29.8 µM]. Moreover, in experiment [10], the outcome was “inactive”.
With `CCC(C)(C#N)O[C@@H]1O[C@H](CO)[C@@H](O)[C@H](O)[C@H]1O` (stereo partly specified), the Potency result in [1], in [4] and in [5] was “inactive” in each case.
Take `CC(C)=C1CC[C@]23CO[C@H](C2)[C@@](O)(C(=O)O)CCC13` (stereo partly specified): the Potency entry in experiment [1], in experiment [4] and in [5] was “inactive” throughout.
In the case of `COC1C(O)C(C)OC(OC2C(CO)O[C@@H](O[C@@H]3CC4CCC5C(CC[C@]6(C)[C@@H](C7=CC(=O)OC7)CC[C@]56O)[C@@]4(C)[C@H](O)C3)C(O)C2O)C1O` (stereo partly specified), the Potency in experiment [1] was 483 nM (active). Further, the Potency entry in [4] and in experiment [5] was “inactive” throughout.
`C1=C2CCCN[C@H]2[C@@H]2C[C@H]1[C@H]1CCCCN1C2`: the Potency result in [1], in [4] and in experiment [5] was “inactive” each time. For the same compound, the outcome in experiment [10] was “inactive”.
For the compound `CC[C@H]1CN2CC[C@H]1C[C@@H]2[C@@H](O)c1ccnc2ccc(OC)cc12`, the Potency entry in [1], in experiment [4] and in experiment [5] was “inactive” throughout.
In the case of `CC(CCc1ccc(O)cc1)O[C@@H]1O[C@H](CO[C@H]2OC[C@](O)(CO)[C@H]2O)[C@@H](O)[C@H](O)[C@H]1O` (stereo partly specified), the Potency entry in experiment [1], in [4] and in experiment [5] was “inactive” each time.
Take `COC(=O)C1(C)CCC(O)C2(C)c3cc(O)c(C(C)C)cc3C(O)C(OC(C)=O)C12` (stereo unspecified): the Potency entry in [1], in experiment [4] and in experiment [5] was “inactive” in each case.
Regarding `CN1[C@@H]2CC[C@H]1CC(OC(=O)C1C=Nc3ccccc31)C2` (stereo partly specified), the Potency result in experiment [1], in [4] and in [5] was “inactive” each time.
`N#C/C(=C/c1ccc(O)c(O)c1)C(N)=S`: the Potency is 9200 nM (active) in [1] and 14300 nM (active) in experiment [4]. The results for the activity in [6], in [8] and in experiment [9] were 52.2%, -5.97% and 1.47%, respectively. Also, the activity change, negative = inhibition in experiment [7] is -6.16%. Also, the Potency entry in experiment [11] and in experiment [5] was “inactive” throughout.
Consider `C[C@H]1C(=O)O[C@H]2[C@H](O)[C@]34C5OC(=O)[C@]3(O[C@@H]3OC(=O)[C@H](O)C34[C@H](C(C)(C)C)[C@H]5O)C12O` (stereo partly specified), for which the Potency result in experiment [1], in [4] and in experiment [5] was “inactive” each time.
In the case of `Cc1cc(C(=O)CN2CCCC2)c(C)n1-c1ccc(F)cc1`, the Potency result in experiment [1], in experiment [4] and in [5] was “inactive” in each case. In addition, the outcome in [10] is “inactive”.
Regarding `CCN1C[C@]2(COC)[C@H](O)C[C@H](OC)[C@]34[C@@H]5C[C@]6(O)[C@H](OC(=O)c7ccccc7)[C@@H]5[C@@](O)([C@H]([C@H](OC)[C@H]23)[C@@H]14)[C@@H](O)[C@@H]6OC`, the Potency result in [1], in experiment [4] and in [5] was “inactive” throughout.
In the case of `C/C=C(\C)C(=O)OC1CC2C(C)(C)OC(=O)CC(OC(C)=O)C2(C)C2CC(OC(=O)C(C)C)C3(C)C(c4ccoc4)CC4OC43C12C` (stereo unspecified), the Potency entry in experiment [1], in experiment [4] and in experiment [5] was “inactive” each time.
On to `CO[C@H]1[C@H](O)[C@H](O[C@H]2CC[C@]3(C)C4CC[C@]5(C)[C@H](C6=CC(=O)OC6)CC[C@]5(O)C4CC[C@@H]3C2)O[C@@H](C)[C@@H]1O` (stereo partly specified), for which the Potency in [1] was 28.2 nM (active). The Potency result in [4] and in experiment [5] was “inactive” throughout.
With `CN1[C@H]2C[C@H](OC(=O)[C@H](CO)c3ccccc3)C[C@@H]1[C@@H](O)C2`, the Potency result in experiment [1], in [4] and in experiment [5] was “inactive” each time.
`COC1=CC(=O)O[C@@H](CCc2ccccc2)C1`: the Potency result in experiment [1], in [4] and in experiment [5] was “inactive” each time.
As to `Clc1ccc(OCC2=NCCN2)cc1Cl`, the Potency result in [1], in [4] and in experiment [5] was “inactive” in each case.
For the compound `CCC1NC(=O)C2C(Cl)C(Cl)CN2C(=O)C(C(C)O)NC(=O)CC(c2ccccc2)NC(=O)C(CO)NC1=O` (stereo unspecified), the Potency entry in experiment [1], in experiment [4] and in experiment [5] was “inactive” in each case.
On to `CC(C)C1(OO)C=C2C(=O)CC3C(C)(C(=O)O)CCCC3(C)C2CC1` (stereo unspecified), for which the Potency entry in experiment [1], in experiment [4] and in [5] was “inactive” throughout.
On to `CC1=C2C(=O)C3[C@@H](CC=C4C[C@@H](O)CC[C@@]43C)[C@@H]2CC[C@]12O[C@@H]1C[C@H](C)CN[C@H]1[C@H]2C` (stereo partly specified), for which the Potency result in [1], in [4] and in experiment [5] was “inactive” throughout.
`CCC(C)(OC(C)=O)C(=O)O[C@H]1[C@H](OC(C)=O)C[C@@H]2[C@@](C)([C@@H]3C[C@H]4C=CO[C@H]4O3)[C@H](C)C[C@H](OC(C)=O)[C@@]2(COC(C)=O)[C@@]12CO2` (stereo partly specified): the Potency result in experiment [1], in [4] and in experiment [5] was “inactive” throughout.
`COC1CC(O[C@H]2CC[C@]3(C=O)C4CC[C@]5(C)[C@@H](C6=CC(=O)OC6)CC[C@]5(O)[C@@H]4CC[C@]3(O)C2)OC(C)C1O[C@@H]1O[C@H](CO)[C@@H](O)[C@H](O)[C@H]1O` (stereo partly specified): the Potency in [1] is 85.8 nM (active). For the same compound, the Potency result in experiment [4] and in experiment [5] was “inactive” each time.
